Sampled rows, rich in hits. Any-hit rate of the full collection: about 3.5%.
FBW7 activator: FBW7 E3 ligase activators, primary screen, biochemical, AlphaScreen, human; AID 1259310, 2017; normalized activity (activation), % at 26.1 µM; 650,000 tested, 0.13% active; F-box/WD repeat-containing protein 7 (Homo sapiens), Q969H0; AlphaScreen FBW7–phospho-cyclin E peptide binding, activator screen; in the data active = normalized activity above about 1.9%;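 note: purified mutant Fbw7 with reduced substrate affinity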
Target sequence (Q969H0 whole entry, looked up): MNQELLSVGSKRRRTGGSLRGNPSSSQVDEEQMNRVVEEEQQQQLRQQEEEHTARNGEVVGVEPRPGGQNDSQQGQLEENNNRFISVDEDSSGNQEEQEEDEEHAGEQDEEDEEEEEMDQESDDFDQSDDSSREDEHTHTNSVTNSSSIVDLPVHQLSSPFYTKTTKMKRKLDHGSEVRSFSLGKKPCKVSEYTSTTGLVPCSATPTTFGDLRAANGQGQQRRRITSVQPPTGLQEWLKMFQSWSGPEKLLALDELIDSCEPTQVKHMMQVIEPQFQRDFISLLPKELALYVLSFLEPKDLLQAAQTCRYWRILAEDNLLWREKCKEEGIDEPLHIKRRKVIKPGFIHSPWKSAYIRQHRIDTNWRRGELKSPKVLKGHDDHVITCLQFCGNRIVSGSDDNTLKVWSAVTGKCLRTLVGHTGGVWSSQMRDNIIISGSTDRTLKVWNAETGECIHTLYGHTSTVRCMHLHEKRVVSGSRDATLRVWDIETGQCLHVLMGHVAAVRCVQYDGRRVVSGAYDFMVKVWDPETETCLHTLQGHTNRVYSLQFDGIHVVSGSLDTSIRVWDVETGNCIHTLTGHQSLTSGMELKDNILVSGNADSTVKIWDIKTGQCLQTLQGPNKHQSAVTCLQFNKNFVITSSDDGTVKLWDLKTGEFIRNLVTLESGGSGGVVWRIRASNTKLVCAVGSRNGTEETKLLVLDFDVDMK
MITF inh: MITF inhibitors, primary screen, biochemical, AlphaScreen, human; Microphthalmia-associated transcription factor (Homo sapiens), O75030; AlphaScreen MITF homodimerization, bead proximity signal; 650,000 tested, 0.91% active; inhibition, % at 2.6 µM; AID 1259374, 2018; in the data active = inhibition above about 50%;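 note: 0% = vehicle wells with protein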
TEAD-YAP block: TEAD-YAP interaction inhibition, primary screen, TEAD-YAP interaction inhibitor project, luminescence, HEK-TIYL cells; TEAD-Gal4/YAP UAS-luciferase luminescence; inhibition, % at 9.12 µM; 640,000 tested, 1.4% active; AID 1259422, 2018; in the data active = inhibition above about 32%;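 note: 0% = median of test compound wells and 100% = reference inhibitor wells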
GPR151 activ: activators of human GPR151, primary screen, cell-based, PathHunter beta-arrestin, luminescence. G-protein coupled receptor 151 (Homo sapiens), Q8TDV0. PathHunter beta-arrestin GPR151 cells. activation, % at 11.2 µM. 650,000 tested, 1% active. AID 1508602, 2020; in the data active = activation above about 4.9%;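 note: 0% = median of compound wells and 100% = cells with positive control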
Active calls of the source: *.

SMILES	FBW7 activator	MITF inh	TEAD-YAP block	GPR151 activ
O=c1c(CN2CCc3ccccc3C2)coc2ccccc12	0	31	34*	1
O=C(NCc1ccccc1)N1CCN(c2nccnc2NS(=O)(=O)C2CC2)CC1	0	16	-11	0
CCCOC(=O)CSC1=C(C#N)C(c2cccc(Cl)c2)CC(=O)N1 (centres undefined)	0	2	62*	0
COCc1ccc(CN2CCCC(CNC(=O)c3cccc4ccccc34)C2)o1 (centres undefined)	0	1	7	2
COc1cc(C(=O)/C=C/Nc2ccc(Cl)cc2)cc(OC)c1OC	0	-3	38*	1
CC1=NN(c2ccccc2)C(=O)/C1=C(/c1ccccc1)N1CCOCC1	0	-5	40*	1
COc1ccccc1C1(C#N)C(=O)Nc2ccccc21 (centres undefined)	0	13	1	0
Cc1cccc(N2CCN(C(=O)c3cc(S(=O)(=O)N4CCOCC4)cn3C)CC2)c1C	0	-6	5	1
COc1ccc(CC(=O)NNC(=O)c2ccccc2Br)cc1	0	-5	4	2
COc1cccc(/C=N/NC(=O)COc2ccccc2)c1O	-1	-5	2	-1
O=C(CSc1ccccc1)Nc1cc(Cl)ccc1O	0	-7	7	-2
CCc1ccc(NC(=O)C(=O)NCC(C)O)cc1 (centres undefined)	0	10	-35	-1
CCCNc1ccc2ncc(-c3ccc(OC)c(OC)c3)n2n1	0	-21	34*	0
N#Cc1ccc(-c2ccc(OC(=O)c3ccncc3)cc2)cc1	0	-7	-21	1
CC1(C)NC(=O)N(CC(O)COc2ccc3ccccc3c2Br)C1=O (centres undefined)	0	-5	-13	3
Cc1ccc(Cn2ncc3c(NCCCN4CCOCC4)ncnc32)cc1	0	-11	-1	0
C=CCn1c(SCc2ccccc2Cl)nc2c1c(=O)[nH]c(=O)n2C	0	9	53*	0
Cc1ccc(C)c2c1-c1ccccc1S(=O)(=O)N2S(=O)(=O)c1ccccc1	0	-9	8	0
CC1CN(Cc2cc(Cl)c3cccnc3c2O)CC(C)O1 (centres undefined)	0	56*	24	-1
COc1ccc(/C=C2/SC(=Nc3cccc(C)c3)NC2=O)c(OC)c1	0	-2	54*	1
Cc1ccc(S(=O)(=O)N2CCCCC2CCNC(=O)C(=O)NCc2ccco2)cc1 (centres undefined)	0	-4	41*	-1
Cc1nn(C)c(C)c1-c1nc(NCCO)c2[nH]cnc2n1	0	2	3	0
CSc1cccc(CN2CCCC(CNC(=O)c3cccs3)C2)c1 (centres undefined)	1	16	19	-3
COCCNC(=O)c1cc(I)c(OCc2ccccc2)c(OC)c1	0	-3	17	-2
COc1cc2c(c(OC)c1OC)-c1c(cc3c(c1OC)OCO3)CC(C)C(C)C2 (centres undefined)	0	-2	-3	0
SMILES	FBW7 activator	MITF inh	TEAD-YAP block	GPR151 activ
COc1ccc(CNC(=O)C(=O)N/N=C/c2cccc(OC)c2O)cc1	0	53*	10	-1
CNC(=O)c1ccccc1Nc1cc(Nc2ccc(N3CCOCC3)cc2OC)ncc1C	0	13	44*	-1
N#Cc1ccc(/C=N/NC(=O)c2cc(O)cc(O)c2)cc1	0	0	33*	2
c1cn(-c2ccc(Nc3ncc4ccc(-c5cn[nH]c5)cc4n3)cc2)cn1	0	24	96*	-1
O=C1CCN(C(=O)c2ccc(-c3nc4ccccc4s3)s2)CC1	0	13	99*	-11
COc1cc2c(cc1OC)C(C(=O)N1CCCCC1)C1c3ccccc3CCN1C2=O (centres undefined)	1.9*	24	-6	-1
CCCCOc1ccc(C(=O)Nc2ccc3c4c(cccc24)C(=O)N3CC)cc1	0	3	9	1
Cc1cc(NC(=O)CSc2nnc(-c3ccco3)c(-c3ccco3)n2)no1	0	25	32*	0
C/C(=N\NC(=O)COc1ccccc1-c1ccccc1)c1ccc(O)cc1O	0	-31	59*	2
CC(C)N(CCNc1ccnc(Nc2ccc(N3CCOCC3)cc2)n1)C(C)C	0	3	-6	0
CC(C)c1ccc(C(Nc2ccccn2)c2ccc3cccnc3c2O)cc1 (centres undefined)	0	18	63*	1
CC(=O)Nc1ccccc1OS(=O)(=O)c1cc(Br)ccc1Br	0	8	4	-1
Cc1cc(N2CCOCC2)nc2ccc(NC(=O)c3ccc(Br)o3)cc12	0	4	12	-1
COc1cccc(N2CCN(Cc3ccco3)CC2)c1	0	23	-6	-1
O=S(=O)(c1ccc(F)c(F)c1)N1CCCCC1	0	1	-5	0
COc1ccc(CNC(=O)Cc2ccc(-n3cccc3)cc2)cc1	0	16	45*	-1
CN(C(=O)c1cc(COc2cccc3cnccc23)on1)C1CCCCC1	0	-9	43*	-1
CC1CN(Cc2nc3c(c(=O)n(C)c(=O)n3C)n2CC(N)=O)CC(C)O1 (centres undefined)	0	3	9	-1
Cc1nc(SCC(=O)Nc2cc(C(N)=O)cc(C(N)=O)c2)c2c(C)c(C)sc2n1	16*	-5	-4	0
CC(C)n1cnc2c(Nc3ccccc3)nc(NC3CCC(O)CC3)nc21 (centres undefined)	0	3	68*	-8
Cc1cc(/C=C2\C(=O)NC(=S)N(c3cccc(F)c3)C2=O)c(C)n1-c1cccnc1	0	29	-3	0
CC(C)(C)NS(=O)(=O)c1ccc(NC(=O)COc2ccc([N+](=O)[O-])cc2)cc1	0	-6	-1	1
CCOc1ccccc1-c1c2cc(O)c(=O)cc-2oc2cc(O)c(O)cc12	0	103*	6	0
CCCCOC(=O)c1cccc(NC(=O)COc2ccc(Br)cc2Br)c1	0	-4	58*	0
O=C(COC(=O)c1ccc(N2C(=O)c3ccccc3C2=O)cc1)c1cccc([N+](=O)[O-])c1	0	3	-7	0
SMILES	FBW7 activator	MITF inh	TEAD-YAP block	GPR151 activ
CCN1/C(=C/c2cc[n+](-c3ccc(Cl)cc3)cc2)C=Cc2ccccc21	-1	28	91*	1
O=C(CCC1(Cc2ccco2)CCC(=O)N1)NCc1cnn(-c2ccccc2)n1 (centres undefined)	0	-2	1	0
Cc1ccc(-c2cc(C(=O)OCC(=O)c3ccc(-c4ccccc4)cc3)c3ccccc3n2)cc1	0	10	7	0
CCN(CC)c1ccc(-c2nc3cc(NC(=O)c4ccc(OC)c(OC)c4)ccc3o2)cc1	2.4*	21	-22	-1
C=CCN1C(=O)/C(=C/c2ccc(OC(C)=O)c(OCC)c2[N+](=O)[O-])SC1=S	-1	21	37*	0
COc1ccc(-c2noc(N(C)CC(=O)N3CCN(c4cccc(Cl)c4)CC3)n2)cc1	0	0	-4	-1
O=C1N[C@@H](COCc2ccccc2)C(=O)N2CCN(C(=O)Oc3ccc(Cl)cc3)C[C@H]12	0	-7	2	2
